The structures appear in SMILES notation. Compounds without any hit were thinned out: in the full panel of roughly 83,000, 20% have a hit.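 In brief: 96-well plates, 48 h treatment, single concentration, percent growth endpoint.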 Active and inactive are the calls of the source.

The subject of the assay is U251 CNS. As to the kind of experiment: NCI-60 one-dose screen, 48 h (100 = growth as untreated, 0 = no growth, -100 = all killed). The conditions noted are these: 10 µM unless noted. As for the experimental part:
Growth inhibition of the U251 human tumor cell line is measured as a screen for anti-cancer activity. Cells are grown in 96 well plates and exposed to the test compound for 48 hours. Compounds are tested at a single concentration, which is 10^-5 M for most compounds. The reported endpoint is percent growth (GI% or GIPRCNT), where numbers from 0 - 100% represent growth inhibition, and numbers from -100% - 0 represent cell death. For example, a value of 40 represents 60% growth inhibition. A value of 0 means no net growth occurred over the course of the experiment. A value of -40 indicates 40% of cells at the beginning of the experiment died by the end of the experiment. A value of -100 means all cells are dead at the end of the experiment.
NCI-60 Human Tumor Cell Lines Screen was performed using the standard one-dose NCI protocol, which is described in more detail at https://dtp.cancer.gov/discovery_development/nci-60/default.htm.
Compounds with GIPRCNT values below 10 were considered active. Activity score was based on GIPRCNT using the following formula: […]
Score is 0 for GIPRCNT values of 100 or above, 50 for GIPRCNT values of 0, and 100 for GIPRCNT values of -100.
For `OCc1cccnc1`, the growth is 91.8% (inactive).
To `Cc1ccccc1CC(N)C(=O)O` (stereo not given) belongs 102% (inactive); to `CC(c1ccccc1)N1C(=O)CSC1=S` (stereo not given), 17.3% (inactive).
To `NC(=S)c1c(N)n(C2OC(CO)C(O)C2O)c2ncnc(N)c12` (stereo not given) belongs 17.3% (inactive).
With `O=C(NC1CCCCC1)c1ccc(Cl)cc1`, the growth is 98.6% (inactive).
To `CC(=O)NC(O)C(Cl)Cl` (stereo not given) belongs 91.4% (inactive).
To `CC1CN(CCO)CC(C)O1` (stereo not given) belongs 102% (inactive).
To `COC1OC(C(O)C(O)CO)C(O)C(O)C1O` (stereo not given) belongs 98.9% (inactive); to `Cn1c(=O)[nH]c2ccccc2c1=O`, 93.6% (inactive); to `NC(=S)N/N=C/c1ccc(OC(=O)COc2ccc(Cl)cc2)cn1`, 32.6% (inactive).
Take `CCCc1cccc(CCC)c1NC(=O)Nc1cc(Cl)cc(Cl)c1`: the growth is 101% (inactive).
To `O=C(N/N=C\c1ccc(Cl)cc1Cl)c1ccncc1` belongs 92.7% (inactive); to `C=CCc1cc(OC)c(OC)c(OC)c1`, 102% (inactive).
To `O=Cc1ccc(O)c(O)c1` belongs 102% (inactive).
To `CCC(C)C1CCC(O)CC1` (stereo not given) belongs 98.8% (inactive); to `O=S(=O)(O)C(C(I)I)S(=O)(=O)O`, 96.3% (inactive); to `CC(=O)N=c1ccc2nc3c(cc(N)c4ccccc43)oc-2c1`, -73.7% (active).
Regarding `c1ccc2[nH]c(Cc3nc4ccccc4[nH]3)nc2c1`, the growth was 106% (inactive).
To `O=S(=O)(OCCOS(=O)(=O)c1ccccc1)c1ccccc1` belongs 92.6% (inactive); to `Cc1ccc(Cc2ccc(C)cc2)cc1`, 101% (inactive).
To `C[C@H](CCC[C@H](C)OS(=O)(=O)c1ccccc1)OS(=O)(=O)c1ccccc1` belongs 108% (inactive); to `O=[n+]1ccn([O-])c2ccccc21`, 100% (inactive); to `O=C(NCc1ccco1)Nc1cccc2c(NC(=O)NCc3ccco3)cccc12`, 64.8% [100 µM] (inactive).
To `CCOC(=O)Nc1nccs1` belongs 98.9% (inactive); to `CCCC(OC(C)=O)c1ccc2c(c1)OCO2` (stereo not given), 96% (inactive).
Turning to `O=S(=O)(O)c1cccc2cccnc12`, the growth was 113% (inactive).
Take `CCC(=O)Oc1c(C)cc(O)c2ccccc12`: the growth was 87.7% (inactive).
On to `Ic1cccs1`, for which the growth is 96.3% (inactive).
Turning to `CC(=O)/C(C)=N\OC(=O)Nc1ccccc1`, the growth was 93% (inactive).
To `Cc1cccnc1NC1OC(=O)c2ccccc21` (stereo not given) belongs 101% (inactive); to `CCOC(=O)N[C@H]1CCc2cc(OC)c(OC)c(OC)c2-c2ccc(SC)c(=O)cc21`, 17.1% (inactive).
To `Nc1ccc(F)cc1F` belongs 106% (inactive).
To `Cc1ccccc1NC(=O)Oc1ccc(Cl)cc1C(=O)c1ccccc1` belongs 87.6% (inactive); to `Nc1ccn(C2OC(CO)C(O)C2F)c(=O)n1` (stereo not given), 78.6% (inactive).
`CC(=O)N(C)N=Nc1ccc(C)cc1`: the growth was 106% (inactive).
To `S=c1nc(-c2ccccn2)c(-c2ccccn2)n[nH]1` belongs 102% (inactive).
To `CS(=O)CC(=N\O)/C(CS(C)=O)=N\O` (stereo not given) belongs 96.5% (inactive); to `O=C(O)Cc1ccc(Cl)cc1`, 104% (inactive); to `CC(=O)OC/C(C)=C\CC(C)COC(C)=O` (stereo not given), 101% (inactive).
To `CCOc1ccc(NC(=S)N2CCC(CCCC3CCN(C(=S)Nc4ccc(OCC)cc4)CC3)CC2)cc1` belongs 95.1% (inactive).

The values above are taken from PubChem BioAssay (NCI).
